RXFP1 ag – activates the human relaxin receptor RXFP1; HEK293T-RXFP1 cAMP TR-FRET, 30 min; response scale: percent of porcine relaxin response, buffer zero; Q9HBX9; 370,000 tested, 0.3% active; Potency, µM (series often up to 57.5 µM), for the others: at the top dose activation, hits mostly activators; further: potency means the concentration at half of the fitted maximal effect; nearly all actives have a fitted effect of over 60% in size
Target sequence (Q9HBX9 whole entry, looked up): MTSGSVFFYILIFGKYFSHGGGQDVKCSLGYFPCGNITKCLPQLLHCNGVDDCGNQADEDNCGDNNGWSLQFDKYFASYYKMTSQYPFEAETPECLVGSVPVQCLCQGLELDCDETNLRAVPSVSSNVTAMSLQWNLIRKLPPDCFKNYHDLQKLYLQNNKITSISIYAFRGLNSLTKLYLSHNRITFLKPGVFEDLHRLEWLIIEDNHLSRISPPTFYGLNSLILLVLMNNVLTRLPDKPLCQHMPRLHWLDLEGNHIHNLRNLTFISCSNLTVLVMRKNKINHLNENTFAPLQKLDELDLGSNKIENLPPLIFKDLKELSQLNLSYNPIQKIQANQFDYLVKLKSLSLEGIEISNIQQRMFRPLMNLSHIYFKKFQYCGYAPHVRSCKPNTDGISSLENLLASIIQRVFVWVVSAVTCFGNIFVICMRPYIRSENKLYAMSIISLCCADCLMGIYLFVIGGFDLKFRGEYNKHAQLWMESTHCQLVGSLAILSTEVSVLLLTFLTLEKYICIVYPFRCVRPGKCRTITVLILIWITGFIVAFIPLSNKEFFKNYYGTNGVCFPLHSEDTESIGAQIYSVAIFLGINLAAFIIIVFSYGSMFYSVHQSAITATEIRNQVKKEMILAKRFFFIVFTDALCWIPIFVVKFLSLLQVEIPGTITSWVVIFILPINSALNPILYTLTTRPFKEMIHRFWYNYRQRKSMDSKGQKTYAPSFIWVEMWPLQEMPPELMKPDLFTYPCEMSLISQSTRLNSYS
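HEK293T cells stably expressing RXFP1 were pretreated with the PDE4 inhibitor Ro 20174, exposed to compounds for 30 min at 37C, lysed, and cAMP was read by TR-FRET. Data normalized to buffer (basal) and 29 nM porcine relaxin (100%).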
BCR signal inh – inhibitors of chronic active B-cell receptor signaling; 340,000 tested, 0.05% active; ABC-DLBCL IkBa-CBG/CBR reporter, luminescence ratio, 4 h; Potency, µM (top dose mostly 46.1 µM), for the others: top-dose activity change, negative = inhibition, usual class: inhibitors; active means well fitted inhibition curve with a large enough effect in the signal ratio, with a control signal flat, not every such curve was filed as active; inconclusive means small, poorly fitted or top-dose-only effect, or effect the other way, or a change in a side signal; the % refers to the signal ratio;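 further: potency means the concentration at half of the fitted maximal effect; plate controls were basal doxycycline-induced cells for no effect and cells given 10 µM MG132 for full effect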
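Compounds up to 46 uM were incubated four hours with TMD8 cells whose green CBG68 luciferase is fused to IkappaBalpha; red CBR luminescence normalised the signal, and concentration-effect curves were fitted to fusion, red and ratio data.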
RXFP1 antag – RXFP1 (human) relaxin receptor antagonism; Q9HBX9; HEK293-RXFP1, relaxin-stimulated cAMP HTRF, 30 min; active compounds read low; activity change, negative = inhibition, % at 57.5 µM; 350,000 tested, 0.59% active; AID 1259400;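 active means activity change of -60% or lower, but not beyond a set lower limit; inconclusive means change between -60% and -40%, or beyond the set limit; inactive means change above -40%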
B2AR arrestin – recruits beta-arrestin to the human beta2-adrenergic receptor | P07550 | beta-arrestin recruitment to beta2AR, cell-based reporter | Potency, µM (doses to about 46.1 µM), for inactives: at the top dose activation, most hits filed as activators | 330,000 tested, 0.02% active;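 further: potency means the concentration at half of the fitted maximal effect; 0% = DMSO controls and full agonism = EC100 isoproterenol or metaproterenol; nearly all actives have a fitted effect of over 65% in size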
An asterisk follows results filed as active; ? = inconclusive; nt = no result shown; ! = not confirmed by another sample. The list is not random: actives were taken first. Their share in the collection is about 0.59%. Unless noted, the call rests on the fitted dose curve; in most records, active means well fitted activation curve with a large enough effect; inconclusive means small, poorly fitted or top-dose-only effect; inactive means flat fitted curve, though single readings scatter. Unless noted, on the % scale 0 is the no-effect control and ±100 the full control effect.

SMILES	RXFP1 ag	BCR signal inh	RXFP1 antag	B2AR arrestin
CC(=O)COC(=O)c1cc(-c2ccc(C)cc2)nc2ccccc12	-0.5%	-1.9%	2.5	-0.4%
COC(=O)c1ccc(C2C=C(c3ccc(Cl)cc3)Nc3nc4ccccc4n32)cc1 (stereo not given)	-0.3%	?	-14.0	nt
Cn1ccc2cc(-c3ccc4ncnc(NCc5cccnc5)c4c3)ccc21	2.4%	-0.5%	nt	-0.3%
O=C(Nc1ccc(N2CCCCC2)cc1)c1cncc(Br)c1	-0.6%	?	-8.5	-0.4%
CC(C)CS(=O)(=O)c1oc(-c2ccc(F)cc2)nc1S(=O)(=O)c1ccccc1	3.9%	nt	-81.8*	nt
Cc1onc(-c2c(Cl)cccc2Cl)c1C(=O)Cl	nt	nt	-2.8	nt
O=C1c2cccc(O)c2C(=O)c2c(O)cccc21	6.7%	-0.1%	-6.4	-0.4%
Cc1ccc(S(=O)(=O)NCCc2nnc3ccc(SCc4ccccc4F)nn23)cc1	2.8%	nt	2.7	nt
O=C(Nc1ccc2oc(-c3cc(Br)ccc3Cl)nc2c1)c1cc2ccccc2o1	20µM*	nt	5.5	nt
CCOc1ccc2ncc3c(-c4ccccc4)nn(CC(=O)Nc4cccc(F)c4)c3c2c1	1.8%	nt	-0.4	nt
Cc1cccc(C(=O)NC(=S)NNC(=O)c2ccc(Cl)cc2)c1	-0.3%	?	-96.5*	-0.7%
Cc1ccc(CNC(=O)C(C)n2nc(C)c3sc4ccccc4c3c2=O)cc1 (stereo not given)	31.6µM*	nt	-23.5	nt
Cc1ccc(C)c(N2CCN(C(=O)c3cccc(-n4c(C)nc5cccnc54)c3)CC2)c1	0.9%	nt	-69.7*	nt
COc1ccc(-n2c(-c3ccc(C)cc3)cc3c2CC(C)(C)CC3=O)c(OC)c1	3.6%	nt	-62.1*	nt
O=C(Nc1cccc2ccccc12)c1cc2c(cc1Br)OCO2	4.7%	11.2µM*	-3.4	-0.1%
CCOC(=O)c1c(S(=O)(=O)N2CCCC(C(=O)N3CCN(c4cccc(C)c4C)CC3)C2)c(C)n(C)c1C (stereo not given)	2.8%	?	-6.3	nt
COc1ccc(C(=O)Nc2ccc3nc(SCC(=O)N4CCCC4)sc3c2)cc1	4.6%	nt	-21.3	nt
CCOC(=O)c1cc(-c2ccccc2)n(-c2cccc(C(=O)N(C)c3ccc(C)cc3)c2)c1C	-0.9%	-15.1%	-62.7*	nt
S=c1[nH]cnc2scc(-c3ccccc3)c12	1.5%	0.8%	-72.9*	-0.7%
O=C(CS(=O)(=O)c1ccc(Cl)cc1)Nc1nnc(-c2cccs2)o1	2.6%	0.7%	-75.0*	0.0%
O=C(NNC(=O)c1ccccc1O)c1ccc(Cl)c(S(=O)(=O)N2CCc3ccccc32)c1	0.0%	?	-72.8*	0.4%
CCCCOc1ccc(S(=O)(=O)Nc2cccc(-c3ccc(N4CCOCC4)nn3)c2)cc1	1.6%	nt	-16.7	nt
CC(=O)N1CCC(=NNC(=O)c2cc3ccccc3cc2O)CC1	-0.3%	2.9%	-92.9*	-0.1%
CCC(C)S(=O)(=O)c1oc(-c2cccs2)nc1S(=O)(=O)c1ccccc1 (stereo not given)	0.5%	nt	-78.8*	nt
Cn1cc(S(C)=O)c(=O)c2ccc(F)cc21 (stereo not given)	nt	nt	-15.2	nt
SMILES	RXFP1 ag	BCR signal inh	RXFP1 antag	B2AR arrestin
CCOC(=O)C1=C(C)c2ccccc2N(C(=O)OC)C1(C)C(=O)OCC (stereo not given)	nt	18.4µM*	nt	-0.5%
O=C(CCCn1c(=O)[nH]c2ccc(Br)cc2c1=O)N1CCN(c2cccc(Cl)c2)CC1	1.3%	nt	nt	nt
O=C1/C(=C/c2ccccn2)SC(=S)N1Nc1ncc(C(F)(F)F)cc1Cl	nt	nt	-71.8*	nt
O=C(Nc1cccnc1Cl)c1ccc(Cl)cc1	0.7%	2.6%	-63.2*	-0.3%
NC(=S)N/N=C/c1ccc(-c2ccccc2)o1	1.4%	?	-2.8	?
Cc1ccc(C)c(N(C(=O)c2snc(C(N)=O)c2N)C(C(=O)NCC2CCCO2)c2cccs2)c1 (stereo not given)	2.6%	-10.2%	?	0.4%
CC(=O)c1ccc(S(=O)(=O)Nc2cccc(-c3ccc(N4CCCCC4)nn3)c2)cc1	-1.7%	nt	-16.7	nt
CC(C)c1ccc(NC(=O)c2cn(C3CCCC3)c(=O)c3c2c2ccccc2n3C)cc1	0.2%	nt	?	nt
O=S(=O)(Nc1cccc(-c2ccc(N3CCCCCC3)nn2)c1)c1ccc(F)cc1	2.1%	-2.3%	-76.2*!	-0.7%
Cc1ccc(Cl)c2c1=NC(=O)C=2c1[nH]c(=S)[nH]c1O	0.2%	2.7%	-108.6*	-0.5%
O=C(CCCCCn1c(=S)[nH]c2ccc(N3CCOCC3)cc2c1=O)NCc1ccccc1Cl	?	-14.7%	-103.9*	0.1%
Cc1ccc(O)c(-c2n[nH]c3c2C(c2ccccc2F)N(Cc2ccco2)C3=O)c1 (stereo not given)	-2.4%	nt	-68.8*	nt
CCOC(=O)c1c(-c2ccccc2)c[nH]c1C	nt	nt	-87.6*	nt
COc1ccc(Cl)cc1NC(=O)c1cc2ccc3ccc(C)[nH]c3c2n1	0.7%	nt	nt	nt
COc1ccc(-c2nn(C)c(=O)c3ccccc23)cc1CNS(C)(=O)=O	1.7%	18.4µM*	-4.0	0.1%
COc1ccccc1C1CC(=O)Nc2cc3c(cc21)OCCO3 (stereo not given)	1.6%	23.1µM*	9.1	-0.7%
COc1ccc(NC(=S)NCc2ccccc2)c(OC)c1	0.3%	-2.1%	-73.2*	-0.5%
C/C(=N\O)c1ccc(OCC(=O)N2CCCCC2)cc1	nt	nt	-15.5	nt
Cc1cc(OCC(=O)Nc2ccc(C(=O)OC3CCCCC3)cc2)cc(C)c1Cl	3.1%	nt	6.8	nt
COc1cc(CN(C(=O)c2ccc(Cl)cc2)C2CCS(=O)(=O)C2)cc(OC)c1OC (stereo not given)	1.1%	nt	-6.4	nt
Cc1ccc(-c2ccc(/C=N/NC(N)=S)o2)cc1	3.3%	22.4µM*	-24.7	?
COC(=O)c1ccc(NC(=O)CSc2nc(=O)[nH]c3c2CCCC3)cc1	3.3%	0.3%	1.9	nt
CSc1nc(SCC(=O)O)c2sc3nc(-c4ccccc4)c4c(c3c2n1)CCC4	28.2µM*	?	0.4	-0.4%
COc1ccc(NS(=O)(=O)c2cccc(C(=O)NCC(c3ccco3)N3CCCCC3)c2)cc1 (stereo not given)	0.9%	-0.1%	-73.4*	-0.9%
Cc1cccc(C(=O)Nc2ccc3nc(SCC(=O)N4CCCC4)sc3c2)c1	-1.6%	nt	-66.1*	nt
SMILES	RXFP1 ag	BCR signal inh	RXFP1 antag	B2AR arrestin
CCOc1cccc(/C=C2/NC(=O)N(CC(=O)Nc3cccc(C)c3)C2=O)c1O	-0.8%	0.7%	-77.4*	-0.1%
C/C=C/c1ccc(OCC(=O)O)c(OC)c1	0.2%	?	-11.0	-0.5%
O=C(N/C(=C\c1ccccc1)C(=O)N1CCOCC1)c1ccc(Br)o1	-0.8%	-0.5%	-70.3*	-0.5%
O=C(CCC1N=C2c3ccccc3N=C(SCC(=O)NCC3CCCO3)N2C1=O)NCc1ccc(F)cc1 (stereo not given)	28.8%	?	-69.0*	-0.3%
OCCN1CCN(C2Cc3cc(Cl)ccc3Sc3ccc(Cl)cc32)CC1 (stereo not given) (tested in a mixture with another compound)	0.9%	?	?	-0.1%
NS(=O)(=O)c1ccc(CCNc2ncnc3c2cnn3-c2cccc(Cl)c2)cc1	3.3%	12.4%	-84.4*	nt
CNC(=S)N/N=C/c1cc(Br)cc(Br)c1O	-1.9%	?	4.7	-0.1%
Cc1ccc(OCC(=O)OC2=C(C(=O)c3ccccc3)N(C)S(=O)(=O)c3ccccc32)cc1	-0.1%	nt	-7.8	nt

Screening data deposited in PubChem by National Center for Advancing Translational Sciences (NCATS).
